Data as given in PubChem BioAssay (Tox21).
Inconclusive results are not listed. Entries that show only a call come without a potency. The source made the active and inactive calls. Calls follow the shape of the full dose curve.
Potency is read from the fitted curve at half-maximal effect.

The compounds below were run against Progesterone receptor (Homo sapiens) (UniProt P06401) (assay: qHTS assay to identify small molecule agonists of the progesterone receptor (PR) signaling pathway (AID 1346784; also: nearly all actives have a fitted effect of over 30% in size)). Settings: PR-UAS-bla HEK293T, beta-lactamase FRET ratio, 16 h; series mostly up to 92.4 µM.
Sequence of Progesterone receptor (Homo sapiens) (P06401 whole entry, looked up): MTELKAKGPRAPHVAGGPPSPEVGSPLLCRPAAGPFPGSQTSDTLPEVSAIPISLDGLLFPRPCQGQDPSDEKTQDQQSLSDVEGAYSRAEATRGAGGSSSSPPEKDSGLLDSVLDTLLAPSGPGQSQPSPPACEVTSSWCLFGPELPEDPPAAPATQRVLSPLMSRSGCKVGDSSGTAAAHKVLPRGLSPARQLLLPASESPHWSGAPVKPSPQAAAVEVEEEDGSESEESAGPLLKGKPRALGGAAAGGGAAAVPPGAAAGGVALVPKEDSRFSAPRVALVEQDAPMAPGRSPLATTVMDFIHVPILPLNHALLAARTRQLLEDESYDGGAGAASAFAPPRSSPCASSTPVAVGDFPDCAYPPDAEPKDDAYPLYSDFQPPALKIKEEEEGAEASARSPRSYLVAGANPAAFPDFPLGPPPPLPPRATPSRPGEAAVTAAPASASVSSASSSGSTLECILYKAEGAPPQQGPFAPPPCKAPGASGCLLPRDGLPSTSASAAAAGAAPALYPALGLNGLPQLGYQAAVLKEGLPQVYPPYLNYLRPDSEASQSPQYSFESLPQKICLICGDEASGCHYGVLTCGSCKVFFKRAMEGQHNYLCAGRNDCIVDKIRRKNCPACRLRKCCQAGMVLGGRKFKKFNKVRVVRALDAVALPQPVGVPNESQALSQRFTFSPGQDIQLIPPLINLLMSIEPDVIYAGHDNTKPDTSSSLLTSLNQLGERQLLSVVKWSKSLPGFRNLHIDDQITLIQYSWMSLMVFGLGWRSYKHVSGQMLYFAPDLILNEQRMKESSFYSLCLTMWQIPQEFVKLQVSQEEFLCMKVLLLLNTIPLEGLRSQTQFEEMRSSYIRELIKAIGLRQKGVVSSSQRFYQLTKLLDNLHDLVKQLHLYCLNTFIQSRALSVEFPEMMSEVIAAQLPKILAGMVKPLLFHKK
How it was run: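 Cells (PR-UAS-bla HEK 293T, GripTite) were plated in assay medium containing 2% charcoal-stripped FBS and incubated 6 hr. Test compounds in DMSO were added for 16 hr at 37C. FRET substrate was then loaded for 2 hr at room temperature before fluorescence reading.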
With `C=CCn1c(=O)n(CC=C)c(=O)n(CC=C)c1=O` the Potency was “inactive”. For `CCn1c2ccccc2c2cc([N+](=O)[O-])ccc21`, the Potency was “inactive”. With `COc1ccc(NC(=O)CC(C)=O)cc1` the Potency was “inactive”. With `Cc1cc(-c2ccc(N=Nc3cc(S(=O)(=O)O)c4ccccc4c3N)c(C)c2)ccc1N=Nc1cc(S(=O)(=O)O)c2ccccc2c1N` the Potency was “inactive”. With `NC(=O)c1cccc([N+](=O)[O-])c1` the Potency was “inactive”. In the case of `CCCCC(CC)CN1CN(CC(CC)CCCC)CC(C)(N)C1` (centres undefined), the Potency is reported as “inactive”. For `OCC(F)(F)F`, the Potency was “inactive”. In the case of `CCCCCC/C=C\CCCCCCCC(=O)O`, the Potency is reported as “inactive”. For `C=CCCC(=O)/C=C/C1C(C)=CCCC1(C)C` (centres undefined), the Potency was “inactive”. In the case of `COC(C)=O`, the Potency is reported as “inactive”. `OC12N=C(c3ccccc3)SC1Cc1cc(Cl)ccc12` (centres undefined) was tested, and the Potency was “inactive”. For `CCCCOC(=O)CO`, the Potency was “inactive”. With `O=[N+]([O-])c1ccc(F)c(Cl)c1` the Potency was 1090 nM (active). `Oc1ccccc1O` was tested, and the Potency was “inactive”.
